Reference: PubChem BioAssay (Tox21)
Records with an inconclusive call do not appear. Calls of active or inactive are those of the source. Unless noted, the call rests on the fitted dose curve.

Columns and labels:
[1] = Nuclear factor erythroid 2-related factor 2/antioxidant responsive element (Nrf2/ARE) small molecule agonists: qHTS cell viability counter screen in human keratinocytes (AID 1919968; active means well fitted curve in the direction sought with a large enough effect in the repeat runs; an effect the other way counts as inactive or inconclusive; further: nearly all actives have a fitted effect of over 55% in size; further: potency means the concentration at half of the fitted maximal effect)
How it was run: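 Fluorescence read-out from CellTiter-Fluor after 1 h at 37 C. Wells held HaCaT-derived ARE-luciferase reporter cells (1,500/well) treated 23 h with DMSO-dissolved compounds. Run in the same wells as the luciferase agonist read.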

[2] = biological target: Gonadotropin-releasing hormone receptor (Homo sapiens) (UniProt P30968); experiment: Human gonadotropin-releasing hormone receptor (GnRHR) small molecule agonists, calcium flux assay in GnRHR-HEK293 cells (AID 1920063); further: nearly all actives have a fitted effect of over 35% in size
How it was run: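 Calcium-dye fluorescence, Ex/Em=480/540, recorded every 1 sec over 3 min after compound addition to GnRHR-HEK293 cells. Cells had been seeded 18 hours earlier and dye-loaded for 1 hour at 37 C. Fifteen concentrations, triplicates.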

[3] = biological target: KiSS-1 receptor (Homo sapiens) (UniProt Q969F8); experiment: Human kisspeptin (KISS1R) small molecule agonists, calcium flux assay in KISS1R-HEK293 cells (AID 1920064; active means well fitted curve in the direction sought with a large enough effect in the repeat runs; an effect the other way counts as inactive or inconclusive; further: potency means the concentration at half of the fitted maximal effect)
How it was run: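 Calcium flux read-out: kinetic fluorescence at Ex/Em=480/540, 1 s intervals over 3 min, after pin-tool compound addition to dye-loaded KISS1R-HEK293 cells. Fifteen concentrations, triplicates.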

[4] = G protein-coupled receptor (GPCR) small molecule agonists, calcium flux assay: HEK293 wild type cell line counter screen (AID 1920065)
How it was run: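 Agonist mode; 18 h seeding at 37 C, 1 h dye load at 37 C; compounds pinned from DMSO, ATP as positive control; kinetic fluorescence 480/540 nm, 3 min, 1 s reads; 15 concentrations, triplicate.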

[5] = p53 small molecule agonists, cell-based qHTS assay with human liver microsomes (AID 1963577);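 further: p53 response element beta-lactamase reporter cells with liver microsomes plus NADPH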
How it was run: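 In this qHTS, p53 response-element beta-lactamase cells receive test compound together with a microsome/NADPH activating system (0.5 mg/mL final each) and are incubated 16 h at 37 C before LiveBLAzer fluorescence detection.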

[6] = p53 small molecule agonists, cell-based qHTS assay with rat liver microsomes (AID 1963578)
How it was run: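 Agonist mode in p53RE-bla reporter cells, with compounds co-incubated 16 h at 37 C alongside 0.5 mg/mL rat liver microsomes and 0.5 mg/mL NADPH (final), followed by a 2 h LiveBLAzer detection step.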

[7] = p53 small molecule agonists, cell-based qHTS assay with human liver microsomes: qHTS cell viability counter screen (AID 1963579); further: nearly all actives have a fitted effect of over 45% in size
How it was run: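 Metabolically activated exposure: compounds, human liver microsomes and NADPH (0.5 mg/mL final apiece) were added to p53RE-bla cells seeded 5 h earlier, left 16 h at 37 C, and then assessed for viability by CellTiter-Glo luminescence.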

[8] = p53 small molecule agonists, cell-based qHTS assay with rat liver microsomes: qHTS cell viability counter screen (AID 1963580); further: nearly all actives have a fitted effect of over 45% in size
How it was run: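 Luminescent ATP readout (CellTiter-Glo, 30 min at room temperature) reports viability of p53RE-bla HCT-116 cells after 16 h at 37 C with test compounds under metabolic activation by rat liver microsomes and NADPH at 0.5 mg/mL final each.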

[9] = p53 small molecule agonists, cell-based qHTS assay: qHTS cell viability counter screen (AID 1963581); further: nearly all actives have a fitted effect of over 45% in size; further: potency means the concentration at half of the fitted maximal effect
How it was run: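 Cytotoxicity read-out: ATP-based luminescence (CellTiter-Glo, 30 min RT) measured in the same wells as the p53 reporter assay, HCT-116 p53RE-bla cells, 16 h compound exposure at 37 C.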

[10] = p53 small molecule agonists, cell-based qHTS assay (AID 1963582; active means well fitted activation curve with a large enough effect in the signal ratio in the repeat runs, not every such curve was filed as active; the % refers to the signal ratio)
How it was run: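 Fluorescence intensity read-out of a beta-lactamase reporter under a p53 response element. Cells were exposed to DMSO-dissolved compounds for 16 h at 37 C, then developed with FRET substrate for 2 h at RT.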

[11] = biological target: 5-hydroxytryptamine receptor 2A (Homo sapiens) (UniProt P28223); experiment: 5-hydroxytryptamine receptor 2A (HTR2A) small molecule antagonists, cell-based qHTS assay (AID 1963586); further: nearly all actives have a fitted effect of over 45% in size; further: potency means the concentration at half of the fitted maximal effect
How it was run: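 CHO cells stably expressing human HTR2A were plated for 18 h at 37 C, then loaded with calcium dye for 1 h. Compounds were preincubated 5 min at room temperature before DOI (4 nM solution) was added. Kinetic fluorescence was read for 3 min.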

[12] = biological target: 5-hydroxytryptamine receptor 2A (Homo sapiens) (UniProt P28223); experiment: 5-hydroxytryptamine receptor 2A (HTR2A) small molecule agonists, cell-based qHTS assay (AID 1963587); further: nearly all actives have a fitted effect of over 30% in size; further: potency means the concentration at half of the fitted maximal effect
How it was run: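 HTR2A-CHO cells, plated 18 h at 37 C/5% CO2, dye-loaded 1 h at 37 C; compounds in DMSO added by pin tool (agonist mode). Intracellular calcium flux read as kinetic fluorescence on FDSS over 2 min at 1 s intervals.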

[13] = biological target: Muscarinic acetylcholine receptor M1 (Homo sapiens) (UniProt P11229); experiment: Cholinergic receptor muscarinic 1 (CHRM1) small molecule antagonists, cell-based qHTS assay (AID 1963588); further: nearly all actives have a fitted effect of over 40% in size; further: potency means the concentration at half of the fitted maximal effect
How it was run: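 Compounds were tested at 15 concentrations in three independent runs. Dye-loaded CHRM1-CHO cells were exposed 5 min at room temperature before stimulation by acetylcholine added at 50nM. Intracellular calcium was read kinetically on FDSS for 3 min.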

[14] = biological target: Muscarinic acetylcholine receptor M1 (Homo sapiens) (UniProt P11229); experiment: Cholinergic receptor muscarinic 1 (CHRM1) small molecule agonists, cell-based qHTS assay (AID 1963589); further: nearly all actives have a fitted effect of over 35% in size
How it was run: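 Calcium flux read-out: kinetic fluorescence at 1 sec intervals after pin-tool compound addition to dye-loaded CHRM1-CHO cells (human M1). Agonist mode; 15 concentrations tested in triplicate independent runs.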

[15] = cAMP Responsive Elements (CRE) small molecule agonists, cell-based qHTS assay (AID 1963590)
How it was run: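 Beta-lactamase reporter readout: LiveBLAzer B/G FRET substrate, 2 h at room temperature, added after 3 h compound treatment of CRE-bla HEK 293T cells at 37 C/5% CO2.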

[16] = biological target: Beta-2 adrenergic receptor (Homo sapiens) (UniProt P07550); experiment: Adrenergic beta2 receptor (ADRB2) small molecule antagonists, cell-based qHTS assay (AID 1963592); further: nearly all actives have a fitted effect of over 50% in size; further: potency means the concentration at half of the fitted maximal effect
How it was run: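 Assay format: CHO-ADRB2 cells, 18-20hr seeding at 37C/5% CO2, then compound plus 1nM isoproterenol agonist mix for 0.5hr RT. Homogeneous time-resolved fluorescence cAMP detection after 1hr, expressed as 665/615 nm ratio.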

[17] = biological target: D(2) dopamine receptor (Homo sapiens) (UniProt P14416); experiment: Dopamine D2 receptor (DRD2) small molecule agonists, cell-based qHTS assay (AID 1963594); further: nearly all actives have a fitted effect of over 35% in size
How it was run: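 HEK293 cells stably expressing DRD2 were cultured 24 h at 37 C, then given Ro20-1724 (0.1 mM final) and compounds for 10 min at room temperature. NKH477 (200nM) was then added for 30 min. cAMP was read by HTRF.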

[18] = biological target: Beta-2 adrenergic receptor (Homo sapiens) (UniProt P07550); experiment: Adrenergic beta2 receptor (ADRB2) small molecule agonists, cell-based qHTS assay (AID 1963593);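 further: CHO cells stably overexpressing human ADRB2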
How it was run: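 CHO cells stably over-expressing ADRB2 were plated overnight at 37C, then dosed with compounds plus a stimulation mix containing 100uM IBMX and 25uM Ro-20-1724 for 0.5hr at room temperature. cAMP was measured by HTRF competition, 1hr.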

[19] = biological target: D(2) dopamine receptor (Homo sapiens) (UniProt P14416); experiment: Dopamine D2 receptor (DRD2) small molecule antagonists, cell-based qHTS assay (AID 1963595; active means well fitted inhibition curve with a large enough effect in the signal ratio in the repeat runs, with a control signal flat; the % refers to the signal ratio; further: potency means the concentration at half of the fitted maximal effect)
How it was run: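 Cells were plated and grown for 24 h at 37 °C. Ro20-1724 (0.1 mM final) went in first, then compound for 10 min. NKH477 (200 nM) with quinpirole (12 nM) followed for 30 min at RT, then HTRF detection reagents for 1 h.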

[20] = cAMP Responsive Elements (CRE) small molecule antagonists, cell-based qHTS assay (AID 1963591; active means well fitted inhibition curve with a large enough effect in the signal ratio in the repeat runs, not every such curve was filed as active; the % refers to the signal ratio)
How it was run: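 HEK293T CRE-bla; 18 h preincubation; compound pin-transfer; NKH477 0.25 uM final, 3 h, 37 C; LiveBLAzer FRET substrate 2 h RT.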

Measured: Potency

Sequence of 5-hydroxytryptamine receptor 2A (Homo sapiens) (P28223 whole entry, looked up): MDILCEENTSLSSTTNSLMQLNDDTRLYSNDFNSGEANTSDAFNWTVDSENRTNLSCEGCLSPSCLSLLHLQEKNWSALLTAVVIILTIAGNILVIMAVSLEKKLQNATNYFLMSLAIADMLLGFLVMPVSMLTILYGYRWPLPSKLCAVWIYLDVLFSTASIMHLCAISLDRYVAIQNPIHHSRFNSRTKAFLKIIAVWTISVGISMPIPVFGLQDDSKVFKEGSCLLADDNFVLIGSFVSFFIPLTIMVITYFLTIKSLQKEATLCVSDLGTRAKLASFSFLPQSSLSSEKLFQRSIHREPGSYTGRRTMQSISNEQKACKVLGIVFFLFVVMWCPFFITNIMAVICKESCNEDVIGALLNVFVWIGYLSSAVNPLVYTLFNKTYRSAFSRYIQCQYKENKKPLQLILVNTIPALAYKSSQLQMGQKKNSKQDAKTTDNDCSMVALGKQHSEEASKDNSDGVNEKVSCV
Sequence of Beta-2 adrenergic receptor (Homo sapiens) (P07550 whole entry, looked up): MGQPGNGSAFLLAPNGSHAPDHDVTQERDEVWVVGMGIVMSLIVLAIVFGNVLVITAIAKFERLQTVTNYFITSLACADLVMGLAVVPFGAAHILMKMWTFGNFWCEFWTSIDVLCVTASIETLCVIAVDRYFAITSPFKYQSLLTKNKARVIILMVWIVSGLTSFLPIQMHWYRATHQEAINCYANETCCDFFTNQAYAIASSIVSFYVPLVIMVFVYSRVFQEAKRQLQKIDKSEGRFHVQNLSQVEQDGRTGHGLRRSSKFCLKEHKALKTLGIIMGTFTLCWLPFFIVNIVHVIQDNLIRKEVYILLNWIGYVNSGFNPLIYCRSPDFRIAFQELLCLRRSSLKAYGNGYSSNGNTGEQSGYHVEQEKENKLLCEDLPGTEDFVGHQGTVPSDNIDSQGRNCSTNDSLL
Sequence of Muscarinic acetylcholine receptor M1 (Homo sapiens) (P11229 whole entry, looked up): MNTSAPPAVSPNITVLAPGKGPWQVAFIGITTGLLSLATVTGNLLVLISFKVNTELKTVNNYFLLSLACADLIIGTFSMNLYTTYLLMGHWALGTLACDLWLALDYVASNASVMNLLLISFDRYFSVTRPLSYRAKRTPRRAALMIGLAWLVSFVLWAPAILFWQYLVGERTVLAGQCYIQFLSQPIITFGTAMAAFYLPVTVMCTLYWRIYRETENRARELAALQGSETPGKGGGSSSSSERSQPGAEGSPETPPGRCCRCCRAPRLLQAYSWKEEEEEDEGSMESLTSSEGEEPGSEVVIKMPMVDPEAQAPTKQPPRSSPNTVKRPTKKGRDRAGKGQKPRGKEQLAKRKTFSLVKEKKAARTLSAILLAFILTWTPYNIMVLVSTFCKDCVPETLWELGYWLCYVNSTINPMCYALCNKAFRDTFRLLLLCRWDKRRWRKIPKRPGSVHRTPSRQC
Sequence of D(2) dopamine receptor (Homo sapiens) (P14416 whole entry, looked up): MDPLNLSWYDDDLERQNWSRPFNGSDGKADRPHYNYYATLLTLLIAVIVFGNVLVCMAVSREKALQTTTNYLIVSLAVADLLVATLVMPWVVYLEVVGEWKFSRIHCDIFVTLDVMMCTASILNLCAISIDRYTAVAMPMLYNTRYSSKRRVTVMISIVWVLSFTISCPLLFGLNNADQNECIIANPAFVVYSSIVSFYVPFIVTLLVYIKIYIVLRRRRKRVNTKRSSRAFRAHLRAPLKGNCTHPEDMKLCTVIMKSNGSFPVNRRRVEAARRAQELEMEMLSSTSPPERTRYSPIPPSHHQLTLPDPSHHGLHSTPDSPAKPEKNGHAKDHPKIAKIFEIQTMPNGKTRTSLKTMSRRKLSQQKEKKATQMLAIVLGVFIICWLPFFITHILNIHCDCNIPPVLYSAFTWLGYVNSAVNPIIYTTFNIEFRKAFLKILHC
Sequence of Gonadotropin-releasing hormone receptor (Homo sapiens) (P30968 whole entry, looked up): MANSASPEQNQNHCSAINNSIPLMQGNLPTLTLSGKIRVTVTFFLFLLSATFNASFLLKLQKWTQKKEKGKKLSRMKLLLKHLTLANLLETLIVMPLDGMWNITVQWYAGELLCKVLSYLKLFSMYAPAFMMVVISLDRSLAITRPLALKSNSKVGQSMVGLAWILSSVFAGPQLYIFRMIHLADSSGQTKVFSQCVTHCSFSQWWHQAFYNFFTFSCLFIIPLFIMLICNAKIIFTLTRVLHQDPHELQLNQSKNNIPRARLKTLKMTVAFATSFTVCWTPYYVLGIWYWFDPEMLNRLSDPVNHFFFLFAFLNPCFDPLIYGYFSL
Sequence of KiSS-1 receptor (Homo sapiens) (Q969F8 whole entry, looked up): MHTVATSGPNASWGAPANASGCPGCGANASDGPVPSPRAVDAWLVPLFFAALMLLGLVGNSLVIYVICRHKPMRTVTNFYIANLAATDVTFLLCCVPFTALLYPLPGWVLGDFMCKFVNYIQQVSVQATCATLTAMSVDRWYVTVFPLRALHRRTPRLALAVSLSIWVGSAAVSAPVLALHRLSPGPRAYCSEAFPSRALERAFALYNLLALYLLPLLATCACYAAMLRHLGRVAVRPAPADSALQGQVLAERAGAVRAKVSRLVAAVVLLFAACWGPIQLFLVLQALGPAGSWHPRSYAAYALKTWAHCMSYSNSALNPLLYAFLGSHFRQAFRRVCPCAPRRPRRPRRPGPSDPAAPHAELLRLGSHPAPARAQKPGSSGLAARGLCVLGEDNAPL

FC(F)(F)c1cccc(C2=CCN(CCc3ccc4ccccc4c3)CC2)c1
not listed: [18] | [19] | [20]
inactive: all other assays above

O=c1c(C2CC(c3ccc(-c4ccc(Br)cc4)cc3)Cc3ccccc32)c(O)sc2ccccc12 (stereo not drawn)
active: [1] 29.8 µM | [9] 8.9 µM
not listed: [15] | [20]
inactive: all other assays above

O=[N+]([O-])C(Br)Br
active: [11] 37.6 µM | [12] 55 µM
not listed: [14] | [16] | [18]
inactive: all other assays above

CC(Oc1cccc(Cl)c1)C(=O)O (stereo not drawn)
not listed: [15] | [16] | [18]
inactive: all other assays above

N=C(N)[Se]
not listed: [10] | [12]
inactive: all other assays above

COc1cnc(OC)n2nc(NS(=O)(=O)c3c(OCC(F)F)cccc3C(F)(F)F)nc12
not listed: [15] | [17] | [18]
inactive: all other assays above

CCCCc1ccc(O)cc1
not listed: [13] | [14] | [15]
inactive: all other assays above

CCCCOC(=O)[C@@H](C)Oc1ccc(Oc2ccc(C#N)cc2F)cc1
active: [13] 1.66 µM
not listed: [10] | [15] | [18] | [20]
inactive: all other assays above

Cc1cc(=O)[nH]o1
not listed: [14]
inactive: all other assays above

CN
not listed: [13] | [18]
inactive: all other assays above

c1coc(-c2nc3ccccc3[nH]2)c1
not listed: [12]
inactive: all other assays above

C[C@@H]1CC[C@H]2[C@@H](C)C(=O)O[C@@H]3O[C@@]4(C)CC[C@@H]1[C@]32OO4
not listed: [11] | [12] | [13] | [14]
inactive: all other assays above

N#CC(Br)(Br)C(N)=O
active: [13] 0.0047 µM
not listed: [16] | [18] | [19] | [20]
inactive: all other assays above

Fc1ccc(C(OCCN2CCN(CCCc3ccccc3)CC2)c2ccc(F)cc2)cc1
active: [1] 13.3 µM | [16] 29.8 µM | [19] 26.6 µM
not listed: [10] | [11] | [15] | [18] | [20]
inactive: all other assays above

CCCCCCC[CH2][Sn]([Cl])([Cl])[CH2]CCCCCCC
active: [1] 30.6 µM | [3] 48.9 µM
not listed: [10] | [15] | [18] | [20]
inactive: all other assays above

Clc1ccc(-c2ccc(Cl)c(Cl)c2Cl)c(Cl)c1Cl
active: [1] 51.9 µM
not listed: [10] | [15] | [18]
inactive: all other assays above
